Records with an inconclusive call do not appear. Unmarked numbers belong to inactive results. Calls of active or inactive are those of the source. Calls follow the shape of the dose curve; as a rule, active = well fitted inhibition curve with a large enough effect; inconclusive = small, poorly fitted or top-dose-only effect; inactive = no such curve, though single readings can be large or run the other way.
These molecules were tested on Zika virus NS2B-NS3 protease (linked construct) (assay: Primary screen NINDS Rhodamine qHTS for Zika virus inhibitors (AID 1347160; also: nearly all actives have a fitted effect of over 55% in size)). Conditions: purified NS2B-NS3 protease, Rhodamine110 substrate fluorescence; series mostly up to 33.1 µM; activity change, negative = inhibition: at the top concentration.
Method in brief: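 Enzyme (25 nM, linked NS2B-NS3) was preincubated 15 min with compound in 10 mM Tris-HCl pH 8.0, 0.01% Tween 20. Rhodamine110 substrate (1.5 microM) was then added and fluorescence read at start and after 15 min.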
% is scaled to controls: 0 for no effect and ±100 for the full control effect.

| SMILES | outcome | activity change, negative = inhibition |
| --- | --- | --- |
| CC(=O)OC1C(O)C(C)(O)C(/C=C/C(=O)O)C2(C)CCCC(C)(C)C12 (stereo unspecified) | inactive [at 33.1 µM] | – |
| COc1cc(/C=C/C(=O)OCC2OC(OC3(CO)OC(CO)C(O)C3O)C(O)C(O)C2O)ccc1O (stereo unspecified) | – | -14.4% |
| C=C(C)[C@@H]1CC[C@]2(C(=O)O)CC[C@]3(C)[C@H](CCC4[C@@]5(C)CCC(=O)C(C)(C)C5C(O)C[C@]43C)C12 (stereo partly specified) | – | -11.7% |
| COC(=O)C(CC1(OC(=O)C(C)C)c2ccccc2N2C(=O)C(C)(C)N(O)C21)n1cnc2ccccc2c1=O (stereo unspecified) | – | 65.4% |
| COC(=O)C1=CO[C@@H](O[C@@H]2O[C@H](CO)[C@@H](O)[C@H](O)[C@H]2O)[C@@H]2C(CO)=CC[C@H]12 | – | 6.02% |
| Cc1ccc(COC(=O)N2CC[C@@H](CNc3ncccn3)[C@@H](F)C2)cc1 | inactive | – |
| CC(=O)O[C@@]1(C)[C@@H]2CC(=C(C)C)C(=O)C[C@@]2(C)CC[C@H]1OC(=O)C1(C)OC1C (stereo partly specified) | – | -6.28% |
| CC1=CC(=O)CC(C)(C)[C@@]1(O)/C=C/C(C)O[C@@H]1O[C@H](CO)[C@@H](O)[C@H](O)[C@H]1O (stereo partly specified) | – | 24.1% |
| CC/C=C\[C@H](O)[C@H](O)C1=C(C)C(=O)[C@]2(O1)C(=O)N[C@@](O)(C(=O)c1ccccc1)[C@@H]2O | – | 13% |
| CC1(C)CC[C@]2(C(=O)O[C@@H]3O[C@H](CO)[C@@H](O)[C@H](O)[C@H]3O)[C@H](O)C[C@]3(C)C(=CCC4[C@@]5(C)CC[C@H](O[C@@H]6OC[C@@H](O)[C@H](O)[C@H]6O)[C@@](C)(C(=O)O)C5CC[C@]43C)[C@@H]2C1 (stereo partly specified) | – | 8.57% [at 15.1 µM] |
| C=C1CC[C@@]2(OC1)O[C@H]1CC3[C@@H]4CC=C5C[C@@H](O)C[C@@H](O[C@@H]6OC[C@H](O)[C@H](O)[C@H]6O[C@@H]6O[C@@H](C)[C@H](O)[C@@H](O)[C@H]6O)[C@]5(C)C4CC[C@]3(C)[C@H]1[C@@H]2C (stereo partly specified) | – | -2.66% [at 15.1 µM] |
